Consider 8 compounds from PubChem BioAssay (NCI).

The panel holds about 83,000 compounds, 20% with a hit somewhere; the sample as a whole holds those more often.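 Activity criterion: percent growth below 10, measured after cells in 96-well plates were exposed to a single compound concentration for 48 hours.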 Unmarked numbers belong to inactive results. Active and inactive are the calls of the source.

Test systems include DU-145 prostate; K-562 leukemia; MALME-3M melanoma; MDA-MB-231 breast; RXF 393 renal; SF-268 CNS; SF-295 CNS; SF-539 CNS; UACC-257 melanoma; M14 melanoma; HCT-15 colon; HT29 colon; SNB-75 CNS; SNB-19 CNS; U251 CNS; PC-3 prostate; SK-MEL-5 melanoma; UACC-62 melanoma; LOX IMVI melanoma; SK-MEL-28 melanoma.
Assay in all cases: NCI-60 one-dose screen, 48 h (100 = growth as untreated, 0 = no growth, -100 = all killed)
Settings in all cases: 10 µM unless noted

Consider `O=C(Oc1ccc(Cl)cc1[N+](=O)[O-])Oc1ccc(Cl)cc1[N+](=O)[O-]`, for which the growth is 116% in the test on DU-145 prostate; 90.2% with K-562 leukemia; 135% with MALME-3M melanoma; 126% in the test on MDA-MB-231 breast; 124% in the test with RXF 393 renal; 105% in the test with SF-268 CNS. In addition, the growth was 119% in the test on SF-295 CNS; 109% in the test on SF-539 CNS; 107% in the test with UACC-257 melanoma; 109% in the test with M14 melanoma; 106% in the test with HCT-15 colon; 107% in the test on HT29 colon. For the same compound, the growth was 108% with SNB-75 CNS; 115% in the test with SNB-19 CNS; 99% in the test with U251 CNS; 88.5% in the test with PC-3 prostate; 120% with SK-MEL-5 melanoma; 113% in the test with UACC-62 melanoma. Moreover, the values for the growth with LOX IMVI melanoma and with SK-MEL-28 melanoma were 111% and 106%, respectively.
On to `N#C/C(C(=O)c1ccccc1)=C1/C(=O)Nc2ccc(Br)cc21`, for which the growth in the test with DU-145 prostate is 108%; with K-562 leukemia, 91.3%; in the test on MALME-3M melanoma, 96.7%; in the test with MDA-MB-231 breast, 95.5%; with RXF 393 renal, 111%; in the test with SF-268 CNS, 103%. Moreover, the growth is 100% in the test on SF-295 CNS; 94.7% with SF-539 CNS; 97.9% in the test with UACC-257 melanoma; 107% with M14 melanoma; 107% with HCT-15 colon; 113% in the test with HT29 colon. For the same compound, the growth with SNB-75 CNS is 70.5%; in the test on SNB-19 CNS, 98.6%; in the test with U251 CNS, 106%; in the test with PC-3 prostate, 96.4%; in the test with SK-MEL-5 melanoma it was 95.5%; with UACC-62 melanoma it was 92.5%. Further, the figures for the growth with LOX IMVI melanoma and with SK-MEL-28 melanoma were 103% and 105%, respectively.
As to `O=C(Nc1ccccc1)Nc1ccc(C(=O)/C=C/c2ccc(N3CCCC3)cc2)cc1`, the growth with DU-145 prostate was 94.7%; in the test on K-562 leukemia, 77.2%; in the test with MALME-3M melanoma, 79.1%; in the test with MDA-MB-231 breast, 56.8%; with RXF 393 renal it was 58.8%; in the test with SF-268 CNS, 57.6%. The growth was 73.4% in the test on SF-295 CNS; 78.7% in the test on SF-539 CNS; 51.4% in the test with UACC-257 melanoma; 101% in the test with M14 melanoma; 56.8% with HCT-15 colon; 69.5% with HT29 colon. Besides, the growth with SNB-75 CNS is 41%; in the test on SNB-19 CNS it was 68%; in the test with U251 CNS it was 66%; in the test on PC-3 prostate it was 59.9%; with SK-MEL-5 melanoma, 45%; with UACC-62 melanoma it was 42.2%. In addition, the growth is 85.6% in the test with LOX IMVI melanoma and 51.1% with SK-MEL-28 melanoma.
`CCCn1ccnc1C(O)c1ccc(OCc2ccccc2)c(OC)c1` (stereo not given): the growth in the test on DU-145 prostate was 104%; with K-562 leukemia, 107%; in the test on MALME-3M melanoma, 80.9%; in the test on MDA-MB-231 breast, 93.7%; in the test on RXF 393 renal it was 112%; in the test on SF-268 CNS, 93.4%. The growth in the test with SF-295 CNS is 76.4%; in the test on SF-539 CNS, 92.8%; in the test with UACC-257 melanoma it was 93.6%; in the test on M14 melanoma, 97.2%; with HCT-15 colon, 93.5%; with HT29 colon, 103%. Also, the growth is 71.2% with SNB-75 CNS; 82.8% with SNB-19 CNS; 86.8% with U251 CNS; 82.7% in the test with PC-3 prostate; 93.5% with SK-MEL-5 melanoma; 87.3% in the test on UACC-62 melanoma. For the same compound, the growth in the test with LOX IMVI melanoma was 94.4%; in the test with SK-MEL-28 melanoma it was 103%.
`COc1cc2c(c(Br)c1N)-c1cc(Br)c(N)cc1C2=O`: the growth with DU-145 prostate is 79.1%; with K-562 leukemia it was 94.9%; in the test with MALME-3M melanoma, 76.7%; with MDA-MB-231 breast it was 29.2%; with RXF 393 renal, 69.9%; in the test on SF-268 CNS it was 61.6%. The growth was 57.2% in the test on SF-295 CNS; 37% with SF-539 CNS; 92.3% in the test with UACC-257 melanoma; 91.1% in the test with M14 melanoma; 81.3% in the test with HCT-15 colon; 86.2% with HT29 colon. Further, the growth in the test with SNB-75 CNS was 25.9%; with SNB-19 CNS it was 69.1%; in the test with U251 CNS, 57.3%; with PC-3 prostate it was 93.2%; in the test on SK-MEL-5 melanoma it was 56.5%; in the test on UACC-62 melanoma, 74.9%. Besides, the growth was 68.8% with LOX IMVI melanoma and 81.4% in the test with SK-MEL-28 melanoma.
Regarding `COc1ccc(-c2ccc(NNC(=O)c3ccc(F)cc3)nn2)cc1OC`, the growth in the test on DU-145 prostate is 65.6%; in the test with K-562 leukemia, 55%; with MALME-3M melanoma, 98.8%; with MDA-MB-231 breast, 36.2%; with RXF 393 renal it was 19.5%; in the test with SF-268 CNS it was 58.2%. Further, the growth was 84.7% in the test on SF-295 CNS; 65.8% with SF-539 CNS; 102% with UACC-257 melanoma; 100% with M14 melanoma; 64.1% with HCT-15 colon; 59.7% in the test with HT29 colon. Also, the growth is 8.18% (active) in the test on SNB-75 CNS; 68.3% with SNB-19 CNS; 77.1% in the test on U251 CNS; 73.5% with PC-3 prostate; 71.6% in the test with SK-MEL-5 melanoma; 88.6% in the test with UACC-62 melanoma. Moreover, the growth in the test with LOX IMVI melanoma was 44.2%; in the test with SK-MEL-28 melanoma, 101%.
With `Cc1cccc([N+](=O)[O-])c1I`, the growth in the test with DU-145 prostate is 116%; in the test with K-562 leukemia, 141%; with MALME-3M melanoma it was 116%; in the test with MDA-MB-231 breast, 102%; in the test on RXF 393 renal it was 111%; in the test on SF-268 CNS it was 105%. Also, the growth in the test on SF-295 CNS was 101%; with SF-539 CNS, 105%; in the test on UACC-257 melanoma, 96.7%; with M14 melanoma, 108%; in the test with HCT-15 colon it was 113%; in the test with HT29 colon it was 106%. The growth in the test on SNB-75 CNS was 94.9%; in the test with SNB-19 CNS it was 106%; in the test with U251 CNS, 93.8%; in the test with PC-3 prostate it was 85.5%; with SK-MEL-5 melanoma, 109%; with UACC-62 melanoma it was 107%. Further, the growth in the test with LOX IMVI melanoma is 101%; in the test on SK-MEL-28 melanoma, 114%.
For `CCN=C1C=CC(=C(c2ccc(N(CC)CC)cc2)c2ccc(N(CC)CC)cc2)c2ccccc21`, the growth in the test with DU-145 prostate was -96.5% (active); in the test on K-562 leukemia it was -13.6% (active); in the test with MALME-3M melanoma it was -82.6% (active); in the test with MDA-MB-231 breast, -8.34% (active); in the test with RXF 393 renal it was -74.4% (active); in the test on SF-268 CNS, -18.6% (active). The growth with SF-295 CNS is -80.9% (active); with SF-539 CNS, -82.9% (active); with UACC-257 melanoma, -69.9% (active); with M14 melanoma, -67% (active); with HCT-15 colon, -70.9% (active); with HT29 colon, -59.7% (active). Moreover, the growth is -22% (active) in the test on SNB-75 CNS; -57.8% (active) with SNB-19 CNS; -89.1% (active) in the test with U251 CNS; -66.8% (active) with PC-3 prostate; -99.5% (active) in the test with SK-MEL-5 melanoma; -37.4% (active) in the test on UACC-62 melanoma. The values for the growth with LOX IMVI melanoma and with SK-MEL-28 melanoma were -64.6% (active) and -67.6% (active), respectively.
